# Assay outcomes as filed in PubChem.
# TRAIL sens C8: sensitizes caspase-8 expressing cells to TRAIL; NB7+C8 cells + TRAIL, ATPlite viability luminescence; inhibition (viability loss, TRAIL sensitization), % at 10 µM; 360,000 compounds, 1% hits; AID 624354;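 active = compounds causing at least 50% loss of cell viability in the single-dose screen, relative to plate controls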
# SENP7 inh: blocks the human protease SENP7. inhibition, % at 5 µM. 330,000 compounds, 1.5% hits. recombinant SENP7, Z-RLRGG-aminoluciferin luminescence, 40 min. AID 434973;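 active = inhibition above about 50% at the single test dose, limit read from the data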;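 also: plate controls were DMSO with enzyme for no effect and no enzyme buffer wells for full effect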
# Target sequence (Q9BQF6 706-1050 limits assumed): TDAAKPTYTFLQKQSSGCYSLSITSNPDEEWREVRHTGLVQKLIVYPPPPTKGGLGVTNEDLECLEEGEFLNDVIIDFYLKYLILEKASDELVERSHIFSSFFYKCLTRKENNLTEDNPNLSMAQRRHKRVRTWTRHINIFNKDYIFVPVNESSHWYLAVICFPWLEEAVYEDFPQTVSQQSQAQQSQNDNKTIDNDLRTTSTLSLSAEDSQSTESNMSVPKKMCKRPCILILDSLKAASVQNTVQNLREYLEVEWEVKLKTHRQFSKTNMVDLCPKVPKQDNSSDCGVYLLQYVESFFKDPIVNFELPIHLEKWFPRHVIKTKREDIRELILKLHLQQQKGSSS
# SENP8 block-1: blocks the human protease SENP8. purified SENP8, Z-RLRGG-aminoluciferin cleavage, luminescence. inhibition, % at 10 µM. 330,000 compounds, 1.2% hits. Q96LD8; in the data active = inhibition above about 50%
# Target sequence (Q96LD8 whole entry, looked up): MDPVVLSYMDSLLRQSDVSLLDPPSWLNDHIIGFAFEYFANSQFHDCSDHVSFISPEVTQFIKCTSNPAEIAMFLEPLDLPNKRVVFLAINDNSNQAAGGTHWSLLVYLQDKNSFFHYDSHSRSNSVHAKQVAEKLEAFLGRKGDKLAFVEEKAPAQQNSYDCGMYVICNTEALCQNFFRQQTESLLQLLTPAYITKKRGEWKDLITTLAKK
# PPC-1+TRAIL kill: compounds killing PPC-1 cancer cells with TRAIL present (potentiator screen, no TRAIL-free arm); PPC-1 cells + TRAIL, ATPLite viability luminescence; cell killing (% activity), % at 4 µM or 5 µM; 220,000 compounds, 0.41% hits; AID 1443;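 active = cell killing above 50% in the first pass at 4 µM, then a duplicate retest at 5 µM averaging 50% or more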;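 also: plate controls were cells with TRAIL plus DMSO for no effect and medium-only wells lacking cells for full effect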
# SENP8 block-2: blocks human SENP8 cleavage of Nedd8 substrate; Q96LD8; recombinant SENP8, Nedd8 substrate fluorescence; inhibition, % at 20 µM; 360,000 compounds, 0.64% hits; AID 602440; in the data active = inhibition mostly above about 40%, no sharp cut-off; inactive = mostly below about 27%
# SENP6 block: inhibitors of human SENP6 protease | Q9GZR1 | Recombinant SENP6 catalytic domain, aminoluciferin luminescence | inhibition, % at 10 µM | 330,000 compounds, 1.8% hits | AID 2599;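 active = inhibition above about 50% at the single tested dose, limit read from the data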;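 also: plate controls were DMSO wells with enzyme for no effect and DMSO wells lacking enzyme for full effect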
# * = called active by the depositor; nt = no result shown. An excerpt weighted towards active compounds, which were near 3% of everything screened.
SMILES,TRAIL sens C8,SENP7 inh,SENP8 block-1,PPC-1+TRAIL kill,SENP8 block-2,SENP6 block
Cn1nc(-c2ccc(Cl)cc2)nc2c(=O)n(C)c(=O)nc1-2,nt,97.8*,97.9*,47.8,nt,97.9*
CCOC(=O)N1CCN(C(=O)c2ccc3c(c2)sc2nc(-c4ccc(OC)cc4)cn23)CC1,-0.6,2.4,-1.9,-9.1,-165.6,-1.6
CCC(=O)NC(c1ccc(C)cc1)c1cc([N+](=O)[O-])c2cccnc2c1O (stereo unspecified),53.6*,nt,nt,22.7,57.6*,nt
CCOC(=O)c1cc(NC(=O)Nc2ccccc2Cl)c(C)nc1C,-6.7,-6.9,3.7,7.4,0.0,-5.2
Cc1ccc(Nc2nnc(SCC3CCCCO3)s2)cc1 (stereo unspecified),8.7,-13.1,-15.3,14.3,5.9,-9.6
COc1cccc(CNc2nc3cc(-c4cccc(C(=O)NCCO)c4)sc3c(=O)n2C)c1,4.6,nt,nt,nt,-109.3,nt
CN1C(=S)SC(N(O)C(=O)Nc2ccccc2)C1(C)C (stereo unspecified),-8.2,4.3,5.0,8.9,16.6,7.6
COc1ccc(NC(=O)c2cc(-c3ccncc3)nc3ccc(Br)cc23)cc1OC,54.3*,9.8,-7.2,nt,13.8,-2.6
Cc1ccc(C)c(C(=O)O/N=C(\N)c2ccc(Br)cc2)c1,77.5*,0.2,3.3,-16.9,21.4,0.1
CC1(C2CCCC2)NC(=O)NC1=O (stereo unspecified),-8.8,nt,nt,nt,10.7,nt
COc1ccc(Cl)cc1C(=O)Nc1ccc2c(c1)OCCO2,51.8*,-12.1,-12.2,nt,22.5,-20.1
Cc1cccc(-n2ncc3c(N4CCCC4)ncnc32)c1,79.8*,25.0,28.9,43.9,9.2,40.7
CC(=O)N1C(C(=O)O)Cc2c([nH]c3ccccc23)C1(C)C (stereo unspecified),-14.7,-1.9,4.7,nt,9.0,-10.0
COC(=O)CSc1nnc(NC(=O)c2ccc3c(c2)OCO3)s1,77.1*,13.8,-22.0,nt,-37.6,0.7
CCOc1ccccc1Nc1ccc(C(=O)O)cc1NC(C)=O,5.0,3.0,-12.1,54.2*,-205.3,0.1
COc1ccccc1N(C(=O)CCl)c1cn(C(C)=O)c2ccccc12,92.5*,-6.9,1.6,22.6,24.4,-7.6
CC(=O)Nc1ccc(S(=O)(=O)O)c(OC(C)=O)c1,4.1,nt,nt,nt,-6.3,nt
Cc1ccc(C(=O)NC2CCc3ccccc3C2=O)cc1 (stereo unspecified),27.3,17.0,-10.0,29.7,-62.2,-18.7
CNC(=S)N=Nc1c(O)[nH]c2ccc(C(C)C)cc12,3.4,nt,nt,8.0,43.9*,nt
CN(C(=O)c1ccc(NC(=O)Cc2cccc(NC(=O)C3CCCN(S(=O)(=O)c4cccc([N+](=O)[O-])c4)C3)c2)cc1)C1CC1 (stereo unspecified),53.8*,nt,nt,nt,9.6,nt
Cn1c(=O)c2cc(NC(=O)NCc3ccc(F)cc3)ccc2n1Cc1cccc(C(F)(F)F)c1,3.1,nt,nt,nt,-486.7,nt
CC(C)C[C@@H](CN1CCCC1CN1C(=S)NC[C@@H]1Cc1ccc(O)cc1)N1C[C@H](Cc2ccc(O)cc2)N(CC2CCCCCC2)C1=S (stereo partly specified),53.2*,nt,nt,nt,14.9,nt
CC(=O)N(C)c1ccc(N=Nc2ccc3ncccc3c2)cc1,61.9*,nt,nt,nt,33.5,nt
COc1ccc(C2C(C(=O)N3CCN(c4ccccc4F)CC3)c3ccccc3C(=O)N2C)cc1 (stereo unspecified),66.9*,-7.2,-7.9,4.8,6.5,0.2
O=C(O)c1ccc(N/N=C/c2cccc3cccnc23)cc1,6.5,31.2,30.1,2.3,-86.2,54.2*
SMILES,TRAIL sens C8,SENP7 inh,SENP8 block-1,PPC-1+TRAIL kill,SENP8 block-2,SENP6 block
Cc1nc2nc(C)c(NS(=O)(=O)c3ccc(CC(C)C)cc3)c(=O)n2[nH]1,1.8,-7.0,-11.2,nt,5.7,8.3
COc1ccc2c(c1OC)C(=O)OC2Nc1nc(-c2cc3cc(Br)ccc3oc2=O)cs1 (stereo unspecified),-16.1,90.9*,90.9*,8.3,-382.3,94.6*
COc1ccc(C(=O)/C(C#N)=N/Nc2ccc([N+](=O)[O-])cc2)cc1,39.7,9.1,4.4,46.9,39.5*,10.5
COc1ccc(C(=O)Nc2nc3ccccc3s2)cc1OC,-1.6,15.4,5.8,nt,-102.2,21.5
COc1ccc(S(=O)(=O)N2CCN(C)CC2c2ccccc2)cc1OC (stereo unspecified),0.9,-5.8,-2.6,nt,3.6,2.2
O=C(CSc1nnc(NC(=O)c2c(F)cccc2F)s1)NCC1CCCO1 (stereo unspecified),-2.9,-1.6,-3.6,nt,-0.6,-15.2
O=C1C=CC(=O)C(CNc2ccc(C(=O)OCc3ccccc3)cc2)=C1,91.3*,nt,nt,nt,9.2,nt
COC1=C(N)C(=O)c2nc(-c3nc(C(=O)O)c(C)c(-c4ccc(OC)c(OC)c4O)c3N)ccc2C1=O,nt,66.7*,82.1*,13.2,nt,80.5*
CCC(=O)NCC(c1cccs1)S(=O)(=O)c1ccc(C)cc1 (stereo unspecified),2.2,7.2,-14.7,nt,1.1,0.9
Cc1ccc(N=Nc2c(O)c3ccccc3[nH]c2=O)c(S(=O)(=O)N(C)C)c1,nt,nt,nt,54.8*,nt,nt
CCN(CC)CCC(=O)N1C/C(=C/c2ccccc2)C(=O)/C(=C\c2ccccc2)C1,92.8*,nt,nt,nt,9.5,nt
CCOC(=O)c1ccc(N=Cc2nc(-c3ccccc3)oc2OC(C)=O)cc1,-12.8,-8.1,-12.7,4.5,-6.0,-34.7
O=[N+]([O-])c1cc(C=Nc2cccc3c(O)cccc23)ccc1Cl,nt,25.1,59.6*,nt,nt,84.3*
CCc1ccc2[nH]c(O)c(N=NC3=NC(=O)CS3)c2c1,-7.0,-2.3,-1.7,6.5,27.1*,-16.1
O=C(/C=C/Nc1ccccc1O)c1ccco1,10.5,85.2*,77.1*,0.3,-36.8,88.8*
O=C(/C=C\c1ccc2c(c1)OCO2)Nc1nnc(SCC(=O)OCc2ccccc2)s1,nt,-1.3,-6.3,12.5,nt,-3.0
O=C(CN1C(=O)c2ccccc2S1(=O)=O)c1ccccc1F,46.3*,-8.9,4.6,nt,15.4,20.9
COC(Cn1c2c(c3cc(C)ccc31)CCCC2NCc1ccccc1)OC (stereo unspecified),8.3,nt,nt,1.5,-8.3,nt
C=CCOc1ccc(/C=C2\SC(=S)N(C(C(=O)O)c3ccccc3)C2=O)cc1 (stereo unspecified),13.7,nt,nt,-10.5,41.5*,nt
Fc1cccc(/C=N/N=C/c2cccc(F)c2)c1,-6.6,38.2,15.3,-12.8,3.8,31.4
Cc1ccc(-n2nc(C)c(C(=O)Nc3cccc(C(=O)NC4CC4)c3)n2)c(C)c1,18.1,8.1,-8.7,nt,10.3,-13.0
NC(=O)c1oc2ccccc2c1NC(=O)c1ccc(F)cc1,0.7,0.1,8.3,24.5,16.6,-1.8
